17 compounds from PubChem BioAssay can be followed below.

A number with no mark means an inactive call. No rule for the calls is given here.

Sequence of Pantothenate synthetase (Mycobacterium tuberculosis (strain ATCC 25618 / H37Rv)) (P9WIL5 whole entry, looked up): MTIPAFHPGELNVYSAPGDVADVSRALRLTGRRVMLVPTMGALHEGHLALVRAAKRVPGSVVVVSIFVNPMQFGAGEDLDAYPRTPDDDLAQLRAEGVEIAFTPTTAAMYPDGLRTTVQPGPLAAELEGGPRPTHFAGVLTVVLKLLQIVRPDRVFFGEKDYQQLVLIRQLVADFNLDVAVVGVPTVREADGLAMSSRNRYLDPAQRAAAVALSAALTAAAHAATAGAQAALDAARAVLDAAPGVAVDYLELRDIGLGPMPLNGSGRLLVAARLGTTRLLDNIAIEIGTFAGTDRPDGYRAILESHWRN

The assay addresses Pantothenate synthetase (Mycobacterium tuberculosis (strain ATCC 25618 / H37Rv)) (UniProt P9WIL5). As to the kind of experiment: Coupled enzyme confirmation of inhibitors against recombinant Mtb PanC (AID 375).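 Also: 0% = full reaction with vehicle and 100% = no enzyme background.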 The conditions noted are these: coupled enzyme assay; at 10 µM, hits give high values.
On to `COc1cccc2cc(C(=O)N3CCc4ccccc43)c(=O)oc12`, for which the inhibition is 1%. With `C#CCOC(=O)C1C2C=CC(C2)C1C(=O)O` (configuration not stated) the figure was 1%; with `C=CCc1cc(C(=O)N2CCCCC2)ccc1O`, 0%; with `O=C(c1ccc2c(c1)OCO2)N1CCCN(C(=O)c2ccc3c(c2)OCO3)CC1`, 0%.

On to `COc1ccc(-c2nc(CSCC(=O)NCc3ccc4c(c3)OCO4)c(C)o2)cc1OC`, for which the inhibition is 0%. The value for `CCOC(=O)Cn1nnnc1C(C(C)C)N(Cc1cc2c(C)cc(C)cc2[nH]c1=O)C1CCCC1` (configuration not stated) was 0%; that for `COc1ccccc1-n1c(SCC(=O)NC(C)(C)C)nnc1-c1ccco1` was 0%. With `Cc1ccc2c(CC(=O)OCc3csc(C)n3)coc2c1` the figure was 0%. With `CCSc1nc2c(c(=O)n1CC)SC(C)C2` (configuration not stated) the figure was 0%; with `CC(C)(C)C1=C[C@@H](CO)C[C@@H](CO)C1`, 0%; with `COc1cc(C2c3c(oc4ccccc4c3=O)C(=O)N2c2ccc(C)cn2)ccc1O` (configuration not stated), 0%.

`OCCn1c(-c2ccc3c(c2)OCO3)csc1=Nc1ccccc1`: the inhibition is 1%.

Turning to `COc1ccc(NC(=O)CSc2c(C)nn(-c3nnc(C)c(=O)[nH]3)c2C)cc1`, the inhibition is 0%. With `CCCn1c(C)cc(C(=O)COc2ncnc3sccc23)c1C` the figure was 4%; with `COc1cccc(OC)c1C(=O)N1CCN(S(=O)(=O)c2ccccc2)CC1`, 0%.

Turning to `Cc1cc(NC(=O)c2ccc(Cl)cc2)no1`, the inhibition is 0%. The value for `O=c1oc2cc(O)ccc2c2oc3cc(O)ccc3c12` was 7%.
